# Measurements: PubChem BioAssay
# Where “and” joins values, the source holds several entries; their conditions need not be identical. Equal values may be shown once. Inconclusive results are not listed. For part of these data: Results with a measured potency or affinity are listed apart. Calls of active or inactive are those of the source. Unless noted, no rule for the calls is given here.
# Experiments:
# [1] = polyglutamine-triggered caspase-3 activation inhibitors, cell-based (AID 1583); conditions: polyglutamine-induced caspase-3 activation, cell assay; stronger effect = higher value;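 tested at 10 µM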
# [2] = biological target: Huntingtin (Homo sapiens) (UniProt P42858); assay: inhibitors of mutant Htt aggregation in vitro, dose response, QA1 (AID 1584); conditions: in vitro mutant huntingtin aggregation assay; confirmation test; at 10 µM; stronger effect = lower value
# [3] = inhibitors of polyQ aggregate elongation, biochemical, solid-phase synthetic aggregates, QA3 (AID 1585); conditions: biotin-polyQ incorporation; EC50: measured here: elongation inhibition potency; inhibition: at 100 µM, stronger effect = higher value
# [4] = suppressors of polyQ aggregation in yeast, 75Q-TubU reporter (AID 1593); conditions: Yeast 75Q polyglutamine aggregation reporter
# [5] = rescue of polyQ-huntingtin neuronal dysfunction in worms, whole organism, C. elegans mechanosensory neurons, N-terminal huntingtin (AID 1599); conditions: touch response, stronger effect = higher value
# [6] = inhibitors of mitochondrial cytochrome c release, biochemical, purified mitochondria (AID 1603); conditions: stronger effect = lower value;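 also: mouse liver mitochondria challenged with calcium chloride; signal normalized to the plate average as 100%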
# [7] = inhibitors of polyQ protein aggregation (AID 1604); conditions: polyglutamine-induced protein aggregation inhibition assay; stronger effect = higher value; tested at 2.5 µM
# [8] = enhancers of glutamate uptake in motor neurons, MN-1 cell line (AID 1612); conditions: MN-1 motor neuron cells, stronger effect = higher value;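 also: tested at 1 µM final; 0% = mean of DMSO vehicle wells on each plate; positive means more glutamate uptake than control and negative means less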
# [9] = reducers of polyQ inclusions in PC12 cells, cell-based, NGF-treated PC12, GFPQ80 (AID 1614); conditions: PC12 NGF-treated GFP-polyQ80 inclusion reduction;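 also: lower means fewer inclusions and 0 means no inclusions at all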
# [10] = suppressors of polyglutamine aggregation in yeast, 75Q-TubH (AID 1616); conditions: S. cerevisiae 75Q-TubH polyglutamine aggregation suppression; stronger effect = higher value
# [11] = biological target: 6-phosphogluconate dehydrogenase, decarboxylating (Homo sapiens) (UniProt P52209); assay: 6PGD enzyme inhibitors, primary screen, biochemical, human, recombinant enzyme, NADPH absorbance (AID 1159550;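 active = at least 20% inhibition of 6-phosphogluconate dehydrogenase activity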); conditions: recombinant 6PGD, NADPH absorbance 341 nm; at 10 µM; stronger effect = higher value
# [12] = test system: Aerobactin synthetase IucA (Klebsiella pneumoniae hvKP1); assay: Biochemical IucA enzyme inhibition primary screen of the Spectrum library (AID 1346200); conditions: malachite green pyrophosphate, A620, at 8 µM, stronger effect = lower value;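 also: 100% = wells without compound and 0% = wells lacking enzyme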
# [13] = survival rescue of mitochondrial mutant cells in low glucose, primary screen, MELAS cybrids, Rieske KO mouse fibroblasts, CellTiter-Glo (AID 1508586;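 active = mean z-score across replicates of 1.96 or higher in either the MELAS or the Rieske mutant cell line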;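 also: z relative to plate mean and SD of compound and empty wells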)
# [14] = biological target: Mitogen-activated protein kinase 7 (Homo sapiens) (UniProt Q13164); assay: ERK5 transactivation activators in reporter cells, primary screen, cell-based, HTS (AID 1508626;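 active = luciferase signal above three times the same-plate solvent-only control wells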;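 also: luciferase driven by Gal4-ERK5 fusion binding five Gal4 sites before minimal TATA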); conditions: HeLa Gal4-ERK5 transactivation, 18 h, at 5 µM, stronger effect = higher value
# [15] = liver-stage malaria parasite growth inhibition, primary screen, cell-based, HepG2, luciferase luminescence, HepG2 viability (AID 624349; in the data active = parasite load remaining mostly below about 12%, no sharp cut-off; inactive = mostly above about 10%;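 also: 100% = mean of DMSO negative control wells on the same plate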); conditions: P. berghei liver stage in HepG2, luciferase luminescence, concentration not given here; parasite load remaining: stronger effect = lower value; viability: measured here: HepG2 viability without parasites
# [16] = sensitizers of A549 cells to miR-34 induction, primary screen, imaging, A549 dox-inducible miR-34, nuclei and caspase counts (AID 1347080;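 active = compounds whose cell count with miR-34 switched on is under 0.7 times the count with it off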); conditions: A549 miR-34 inducible, Hoechst nuclei count, 48 h
# [17] = biological target: NAD(+) hydrolase SARM1 (Homo sapiens) (UniProt Q6SZW1); assay: SARM1 TIR NADase inhibitors, cell lysate, NAD-Glo luminescence (AID 1508614;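 active = compound whose remaining NAD level is above about 45 nM, limit read from the data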;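 also: higher remaining NAD means stronger inhibition of SARM1 NADase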); conditions: SAM-TIR HEK293T lysate NADase, at 1 µM, stronger effect = higher value
# [18] = viability rescue of complex I mutant cybrids, primary screen, cell-based, galactose medium, ATP luminescence (AID 1645843;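 active = z-score of at least 1.8 in each of two replicates, scored against plate mean and spread of sample wells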;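 also: positive z means more ATP and so rescue of galactose-driven cybrid death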); conditions: complex I mutant cybrid cells, 72 h, stronger effect = higher value
# [19] = growth inhibition of DIPG glioma cells, dose response, cell-based, SU-DIPG-XIII, MIPE4.0, CellTiter-Glo, qHTS (AID 1347061; cut-off not given, nearly all actives have AC50 up to about 37 µM;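 also: cells exposed to compound for 48 hours before readout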); conditions: SU-DIPG-XIII viability, CellTiter-Glo ATP luminescence
# [20] = growth inhibition of DIPG glioma cells, dose response, cell-based, SU-DIPG-IV, MIPE4.0, CellTiter-Glo, qHTS (AID 1347063; cut-off not given, nearly all actives have AC50 up to about 30 µM;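 also: compound exposure lasted 48 hours before the viability readout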); conditions: SU-DIPG-IV viability, CellTiter-Glo ATP luminescence
# [21] = SU-DIPG-VI glioma cell viability, MIPE4.0 library, CellTiter-Glo luminescence, qHTS (AID 1347066; cut-off not given, nearly all actives have AC50 up to about 30 µM;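 also: cells exposed to compound for 48 hours before readout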); conditions: CellTiter-Glo ATP luminescence
# [22] = biological target: ATP-dependent translocase ABCB1 (Homo sapiens) (UniProt P08183); assay: MDR1 (ABCB1) efflux transporter inhibition, cell-based (AID 377; in the data active = fluorescence slope change above about 50%); conditions: MDR1-expressing cells, fluorescent substrate accumulation slope; stronger effect = higher value; concentration not given here
# [23] = hESC survival regulators, cell-based (AID 493140); conditions: human embryonic stem cell survival screen; stronger effect = higher value;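 also: cells exposed to compounds for four days before counting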
# [24] = Cy5 fluorescence interference with SSB-bound oligo, artefact control for HCV NS3 helicase inhibitor project, biochemical, NIH Clinical Collection, E. coli SSB (AID 743268)
# [25] = test system: Hepatitis C virus NS3 helicase; assay: HCV NS3 helicase inhibitors, primary screen, biochemical, fluorescence polarization, NIH Clinical Collection (AID 743270); conditions: NS3 helicase binding to Cy5-dT15 DNA, stronger effect = higher value, concentration not given here
# [26] = biological target: Single-stranded DNA-binding protein (Escherichia coli (strain K12)) (UniProt P0AGE0); assay: E. coli SSB displacement from DNA, counter-screen for HCV NS3 helicase inhibitor project, biochemical, fluorescence polarization, NIH Clinical Collection (AID 743271; in the data active = inhibition above about 28%); conditions: stronger effect = higher value, concentration not given here
# [27] = fluorescence interference in NS3h assay format, artefact control for HCV NS3 helicase inhibitor project, biochemical, NIH Clinical Collection (AID 743272); conditions: fluorescence interference counterscreen, stronger effect = lower value;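 also: HCV NS3 helicase with a Cy5 labelled single stranded DNA probe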
# [28] = growth inhibition of DIPG glioma cells, dose response, cell-based, JHH-DIPG-1, MIPE4.0, CellTiter-Glo, qHTS (AID 1347062; cut-off not given, nearly all actives have AC50 up to about 27 µM); conditions: JHH-DIPG-1 viability, CellTiter-Glo ATP luminescence
# [29] = MELAS cybrid survival, CellTiter-Glo 48 h, stronger effect = higher value
# [30] = Rieske KO mouse fibroblast survival, CellTiter-Glo 72 h
# [31] = measured here: relative caspase fold change +Dox/-Dox
# [32] = measured here: total cells with miR-34 induction, stronger effect = lower value
# [33] = measured here: total cells without miR-34 induction
# Mitogen-activated protein kinase 7 (Homo sapiens), sequence (Q13164 whole entry, looked up, the tested form may be a part): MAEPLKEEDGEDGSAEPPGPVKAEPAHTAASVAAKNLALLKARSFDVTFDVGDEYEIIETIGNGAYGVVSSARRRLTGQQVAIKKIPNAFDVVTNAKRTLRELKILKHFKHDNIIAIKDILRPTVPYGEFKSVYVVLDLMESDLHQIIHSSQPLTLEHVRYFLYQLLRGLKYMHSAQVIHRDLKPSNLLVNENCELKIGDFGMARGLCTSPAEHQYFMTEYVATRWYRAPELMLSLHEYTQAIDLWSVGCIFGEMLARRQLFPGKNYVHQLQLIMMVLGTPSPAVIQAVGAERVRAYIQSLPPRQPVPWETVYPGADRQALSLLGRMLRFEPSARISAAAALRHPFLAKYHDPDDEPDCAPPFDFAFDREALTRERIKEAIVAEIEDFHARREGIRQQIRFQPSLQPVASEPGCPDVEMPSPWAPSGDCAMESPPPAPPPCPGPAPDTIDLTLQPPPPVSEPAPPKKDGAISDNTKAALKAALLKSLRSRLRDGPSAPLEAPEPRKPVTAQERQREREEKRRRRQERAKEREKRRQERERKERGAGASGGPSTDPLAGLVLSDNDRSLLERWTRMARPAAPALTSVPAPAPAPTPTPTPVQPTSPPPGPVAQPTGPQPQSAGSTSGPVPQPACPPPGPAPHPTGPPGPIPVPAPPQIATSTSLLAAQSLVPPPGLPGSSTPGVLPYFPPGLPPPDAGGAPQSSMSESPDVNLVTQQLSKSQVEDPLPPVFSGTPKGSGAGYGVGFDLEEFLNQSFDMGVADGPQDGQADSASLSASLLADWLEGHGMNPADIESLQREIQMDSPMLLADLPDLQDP
# 6-phosphogluconate dehydrogenase, decarboxylating (Homo sapiens), sequence (P52209 whole entry, looked up): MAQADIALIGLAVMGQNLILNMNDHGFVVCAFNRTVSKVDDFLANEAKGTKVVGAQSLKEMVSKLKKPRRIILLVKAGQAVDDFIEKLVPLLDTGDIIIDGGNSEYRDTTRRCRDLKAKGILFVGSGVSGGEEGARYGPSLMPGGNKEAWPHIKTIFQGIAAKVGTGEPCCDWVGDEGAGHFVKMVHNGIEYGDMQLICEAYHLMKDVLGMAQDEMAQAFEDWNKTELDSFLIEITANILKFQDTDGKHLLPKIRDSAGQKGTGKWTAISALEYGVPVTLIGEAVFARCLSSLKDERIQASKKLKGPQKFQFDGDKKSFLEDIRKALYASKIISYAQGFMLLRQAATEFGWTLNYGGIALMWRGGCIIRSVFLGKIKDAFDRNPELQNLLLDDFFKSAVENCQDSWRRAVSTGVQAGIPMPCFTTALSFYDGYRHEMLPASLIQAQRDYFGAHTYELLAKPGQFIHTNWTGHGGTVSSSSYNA
# NAD(+) hydrolase SARM1 (Homo sapiens), sequence (Q6SZW1 whole entry, looked up): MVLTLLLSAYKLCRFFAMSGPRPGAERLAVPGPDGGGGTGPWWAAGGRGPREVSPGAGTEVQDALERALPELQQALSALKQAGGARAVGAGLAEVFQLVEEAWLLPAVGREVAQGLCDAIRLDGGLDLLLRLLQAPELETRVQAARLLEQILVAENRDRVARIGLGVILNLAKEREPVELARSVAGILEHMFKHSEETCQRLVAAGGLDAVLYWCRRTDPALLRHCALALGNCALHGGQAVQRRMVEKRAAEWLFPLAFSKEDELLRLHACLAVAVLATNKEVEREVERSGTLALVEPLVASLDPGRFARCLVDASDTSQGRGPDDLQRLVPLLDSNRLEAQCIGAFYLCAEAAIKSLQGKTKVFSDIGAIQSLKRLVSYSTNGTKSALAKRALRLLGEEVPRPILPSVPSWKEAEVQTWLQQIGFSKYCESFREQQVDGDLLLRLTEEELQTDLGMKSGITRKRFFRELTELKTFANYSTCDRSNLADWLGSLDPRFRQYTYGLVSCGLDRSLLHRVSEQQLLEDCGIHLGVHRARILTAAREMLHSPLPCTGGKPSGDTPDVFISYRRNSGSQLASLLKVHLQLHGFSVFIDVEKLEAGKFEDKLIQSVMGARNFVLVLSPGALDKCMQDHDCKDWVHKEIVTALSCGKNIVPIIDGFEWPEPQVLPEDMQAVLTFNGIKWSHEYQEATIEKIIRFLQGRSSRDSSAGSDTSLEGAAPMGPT
# ATP-dependent translocase ABCB1 (Homo sapiens), sequence (P08183 whole entry, looked up): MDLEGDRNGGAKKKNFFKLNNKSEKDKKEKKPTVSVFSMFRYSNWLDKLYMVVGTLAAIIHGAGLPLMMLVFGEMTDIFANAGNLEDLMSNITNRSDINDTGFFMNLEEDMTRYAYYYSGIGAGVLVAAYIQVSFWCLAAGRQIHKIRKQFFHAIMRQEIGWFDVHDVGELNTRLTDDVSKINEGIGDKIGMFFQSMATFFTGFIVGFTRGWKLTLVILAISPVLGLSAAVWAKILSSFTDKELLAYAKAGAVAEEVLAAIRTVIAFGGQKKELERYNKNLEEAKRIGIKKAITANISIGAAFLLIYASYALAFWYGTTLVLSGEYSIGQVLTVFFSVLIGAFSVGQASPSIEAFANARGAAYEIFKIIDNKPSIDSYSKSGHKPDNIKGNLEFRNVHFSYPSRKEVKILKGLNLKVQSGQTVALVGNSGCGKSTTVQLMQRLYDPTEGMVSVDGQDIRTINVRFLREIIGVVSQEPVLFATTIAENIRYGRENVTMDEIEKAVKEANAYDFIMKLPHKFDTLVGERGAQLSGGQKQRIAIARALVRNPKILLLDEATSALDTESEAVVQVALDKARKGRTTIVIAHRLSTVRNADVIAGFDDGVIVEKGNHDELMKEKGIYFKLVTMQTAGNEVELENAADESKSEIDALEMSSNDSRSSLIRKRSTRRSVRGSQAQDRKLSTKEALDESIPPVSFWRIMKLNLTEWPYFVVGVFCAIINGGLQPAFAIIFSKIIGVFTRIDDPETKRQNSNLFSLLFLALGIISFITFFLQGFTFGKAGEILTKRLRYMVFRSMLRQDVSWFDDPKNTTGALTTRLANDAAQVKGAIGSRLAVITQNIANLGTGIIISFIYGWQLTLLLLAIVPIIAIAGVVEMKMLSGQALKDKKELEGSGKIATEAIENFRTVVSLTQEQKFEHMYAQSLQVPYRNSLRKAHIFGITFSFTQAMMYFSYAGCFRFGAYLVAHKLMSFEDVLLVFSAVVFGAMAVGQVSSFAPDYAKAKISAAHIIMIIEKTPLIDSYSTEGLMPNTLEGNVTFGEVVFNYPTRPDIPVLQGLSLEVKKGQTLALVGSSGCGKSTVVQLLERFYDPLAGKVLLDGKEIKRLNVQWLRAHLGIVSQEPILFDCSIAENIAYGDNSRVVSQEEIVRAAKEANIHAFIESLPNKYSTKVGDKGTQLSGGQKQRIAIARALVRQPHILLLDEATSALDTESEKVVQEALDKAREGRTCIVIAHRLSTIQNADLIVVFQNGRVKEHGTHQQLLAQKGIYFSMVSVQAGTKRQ
smiles,measurement,setting,value
Cc1cc2c(C(C)C)c(O)c(O)c(C=O)c2c(O)c1-c1c(C)cc2c(C(C)C)c(O)c(O)c(C=O)c2c1O,inhibition,[1],60.9%
same,aggregation ratio,[2],0.119
same,EC50,[3],57 µM
same,inhibition,[3],68% (active)
same,score,[4],1.78
same,rescue above control,[5],0
same,cytochrome c release ratio,[6],0.19
same,inhibition of aggregation,[7],19.1%
same,glutamate uptake change,[8],-53.4%
same,inclusion score,[9],0
same,aggregation suppression score,[10],0.368
same,inhibition,[11],14.1% (inactive) and -10.8% (inactive)
same,activity remaining,[12],96.1% (inactive) and 125% (inactive)
same,z-score,[13]; [29],-0.449 (inactive) and -0.0386 (inactive)
same,z-score,[13]; [30],-0.0272 and 0.0258
CNNC,inhibition,[11],-3.38% (inactive)
same,activity remaining,[12],86.5% (inactive)
same,luciferase signal,[14],32 AU (inactive)
C#C[C@]1(O)CC[C@H]2[C@@H]3CCC4=CC(=O)CC[C@]4(C)[C@H]3CC[C@@]21C,parasite load remaining,[15],27.4% (inactive) and 14.2% (inactive)
same,viability,[15],48.6% and 66.5%
same,inhibition,[11],7.17% (inactive)
same,fold change,[16]; stronger effect = lower value,0.927 (inactive) and 0.887 (inactive)
same,fold change,[16]; [31],1.32 and 1.63
same,cell count,[16]; [32],8580 and 9180
same,cell count,[16]; [33],9250 and 10300
same,z-score,[13]; [29],-0.171 (inactive) and 0.217 (inactive)
same,z-score,[13]; [30],-0.0237 and 0.861
same,remaining NAD,[17],10 nM (inactive)
same,luciferase signal,[14],68 AU (inactive)
same,z-score,[18],0.355 (inactive)
CCC(C)[C@H]1O[C@]2(C=C[C@@H]1C)C[C@@H]1C[C@@H](C/C=C(\C)[C@@H](OC3C[C@H](OC)C(O[C@H]4C[C@H](OC)[C@@H](O)[C@H](C)O4)[C@H](C)O3)[C@@H](C)/C=C/C=C3\CO[C@@H]4[C@H](O)C(C)=C[C@@H](C(=O)O1)[C@]34O)O2 (some centres undefined),inhibition,[1],-42.7%
same,score,[4],1.47
same,rescue above control,[5],0
same,cytochrome c release ratio,[6],4.06
same,inhibition of aggregation,[7],43.1%
same,glutamate uptake change,[8],-28.6%
same,aggregation suppression score,[10],1.02
same,parasite load remaining,[15],83.1% (inactive) and 34.5% (inactive)
same,viability,[15],68% and 87%
same,inhibition,[11],-3.19% (inactive)
same,activity remaining,[12],106% (inactive)
same,fold change,[16]; stronger effect = lower value,1.11 (inactive)
same,fold change,[16]; [31],1.23
same,cell count,[16]; [32],3700
same,cell count,[16]; [33],3330
COc1ccc([C@H]2Oc3c(I)c(OC)cc(OC)c3C[C@@H]2O)cc1OC,inhibition,[11],14.5% (inactive)
same,activity remaining,[12],103% (inactive)
same,luciferase signal,[14],44 AU (inactive)
N#C[C@H](O[C@@H]1O[C@H](CO[C@@H]2O[C@H](CO)[C@@H](O)[C@H](O)[C@H]2O)[C@@H](O)[C@H](O)[C@H]1O)c1ccccc1,inhibition,[11],-14.3% (inactive)
same,AC50,[19],23.5 µM (active)
same,AC50,[20],8.33 µM (active)
same,AC50,[21],20.9 µM (active)
same,luciferase signal,[14],56 AU (inactive)
CC(C)N1C(=O)c2ccccc2NS1(=O)=O,inhibition,[11],-1.1% (inactive)
same,activity remaining,[12],106% (inactive)
same,luciferase signal,[14],92 AU (inactive)
C[C@]12CC[C@H](O)C[C@@H]1CC[C@@H]1[C@@H]2CC[C@]2(C)C(=O)CC[C@@H]12,fluorescence slope change,[22],99.1% (active)
same,survival,[23],10.7 (inactive)
same,parasite load remaining,[15],91.7% (inactive) and 87.8% (inactive)
same,viability,[15],100% and 84.1%
same,inhibition,[11],18.5% (inactive)
same,fold change,[16]; stronger effect = lower value,0.944 (inactive)
same,fold change,[16]; [31],1.47
same,cell count,[16]; [32],7960
same,cell count,[16]; [33],8440
same,z-score,[13]; [29],0.265 (inactive)
same,z-score,[13]; [30],0.304
same,luciferase signal,[14],20 AU (inactive)
C[C@]12CC[C@H]3[C@@H](CCC4=CC(=O)CC[C@@]43C)[C@@H]1CC[C@@H]2O,parasite load remaining,[15],61.8% (inactive)
same,viability,[15],72.2%
same,fluorescence ratio,[24],0.93 (inactive)
same,inhibition,[25],1.53% (inactive)
same,inhibition,[26],0.39% (inactive)
same,fluorescence ratio,[27],0.96 (inactive)
same,inhibition,[11],16.5% (inactive)
same,outcome,[19],inactive
same,outcome,[28],inactive
same,outcome,[20],inactive
same,outcome,[21],inactive
same,remaining NAD,[17],10 nM (inactive)
same,luciferase signal,[14],68 AU (inactive)
COc1cc([C@@H]2c3cc4c(cc3[C@H](OC(C)=O)[C@H]3COC(=O)[C@@H]23)OCO4)cc(OC)c1OC,inhibition,[11],-3.31% (inactive)
same,activity remaining,[12],96.2% (inactive)
same,luciferase signal,[14],64 AU (inactive)
